Most compounds without a hit are left out; they make up all but 4% or so of the library.
CF NFkB block – inhibitors of PAF-induced NF-kB signaling, primary screen, cell-based, GFP fluorescence, uHTS. inhibition, % at 5 µM. KKLEB NF-kB-GFP reporter, GFP fluorescence overnight. hit rate 0.86% among 360,000. AID 588850, 2011;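 active means at least 50% inhibition at 5 µM, scaled per plate between neutral and stimulator controls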;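 further: PAF is a Pseudomonas aeruginosa culture filtrate used as stimulus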
Peg3 promoter – Peg3 promoter-driven luciferase inhibitors, primary screen, cell-based, HeLa, luciferase luminescence | inhibition, % at 20 µM | HeLa PEG-Prom luciferase reporter, overnight | hit rate 1.7% among 360,000;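 active means inhibition of at least 50% at 20 µM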
TROY NFkB inh – inhibitors of TROY-driven NF-kB signaling, primary screen, Q293 LMP1-TROYcd cells, NF-kB luciferase, uHTS; inhibition, % at 10 µM; hit rate 0.98% among 360,000; Q293 LMP1-TROYcd NF-kB luciferase reporter, 4 h;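 active means compounds whose plate-normalised and pattern-corrected inhibition of the luciferase reporter signal at the single screening dose is 50% or more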
KKLEB cytotox – cytotoxicity in KKLEB CF airway cells, primary screen, cytotoxicity control for CF NF-kB inhibitor project, cell-based, uHTS, fluorescence assay plates; KKLEB CF airway cells viability, ATPlite luminescence, overnight; active compounds read low; cells stimulated with P. aeruginosa culture filtrate; activity change (cytotoxicity), % at 5 µM; hit rate 0.36% among 360,000; AID 602141, 2011;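 active means corrected activity change at or below -50% at 5 µM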
HIF-2a block – HIF-2a reporter inhibitors, primary screen, luminescence, 786-0 RCC cells; 786-0 RCC cells HIF-2a reporter, luciferase luminescence, overnight; inhibition, % at 18.8 µM; hit rate 0.72% among 360,000;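 active means inhibition of the luminescence signal of 40% or more relative to plate controls, in a single-dose primary screen at 18.75 µM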
TWEAK-Fn14 inh – inhibitors of TWEAK-Fn14 signaling, primary screen, luciferase reporter cells, uHTS; TWEAK-stimulated Fn14 reporter cells, luciferase luminescence, 8 h; inhibition, % at 10 µM; hit rate 2% among 360,000; AID 1159606, 2016; in the data active means inhibition above about 50%
A number is an active result; n = inactive; x = no result given.

SMILES	CF NFkB block	Peg3 promoter	TROY NFkB inh	KKLEB cytotox	HIF-2a block	TWEAK-Fn14 inh
COc1cc(OC)cc(-c2cc3ccc(OC)cc3cn2)c1	n	n	n	-55	n	n
COc1ccccc1N1CCN(C(=O)c2sc3nc(C)nc(N4CCN(c5ccccn5)CC4)c3c2C)CC1	n	n	n	n	n	n
Cc1c(S(=O)(=O)Nc2ccc3c(c2)OCCO3)cnn1C	n	n	n	n	n	n
O=C(CCCN1C(=O)/C(=C\c2ccco2)SC1=S)Nc1ccc2ccccc2c1	n	n	n	n	n	59
O=C(OCc1nc2ccc(Cl)cc2n1CCO)c1ccc(O)cc1	n	n	77	n	n	67
COc1ccc(C2=CSC3=NCCN23)cc1F	n	n	54.1	n	n	n
O=C(CCCn1c(=S)[nH]c2cc3c(cc2c1=O)OCO3)N1CCN(c2ccc(Cl)cc2)CC1	n	n	58	n	n	n
Cn1cc(C(=O)N2CCCC(Nc3ccc(F)cc3)C2)c2ccccc21 (stereo not drawn)	n	n	n	n	n	n
CCn1c2ccccc2c2cc(CNCc3ccc(OC)cc3OC)ccc21	n	114	n	n	n	n
COc1ccc(-n2ncc3c2CC(C)(C)CC3NC(=O)c2ccc(OC)o2)cc1 (stereo not drawn)	n	n	n	n	n	n
CCOc1ccccc1NC(=O)c1cc(C(=O)c2cc(Br)ccc2O)coc1=N	n	n	59	n	n	n
O=C(Nc1cccc(-c2cn3ccccc3n2)c1)c1cc2ccccc2oc1=O	n	73	n	n	n	n
O=C(Cc1ccccn1)Nc1ccccc1	n	n	n	n	n	109.8
O=C1CC(=O)N(Cc2ccco2)C(=O)N1	n	n	n	n	n	n
CCSc1ccccc1C(=O)n1nnc2ccccc21	61	70	n	n	n	72
O=C(COc1ccc([N+](=O)[O-])cc1)Nc1ccc(C(=O)NCc2cccnc2)cc1	n	75	n	n	n	n
C=CCN=c1scc(-c2ccc3c(c2)NC(=O)CO3)n1/N=C(\C)c1ccccn1	n	n	n	n	n	66
Cc1ccccc1-n1c(SCC(=O)O)nc2sc3c(c2c1=O)CCCC3	n	n	n	n	n	n
COc1ccc(/C=C/C(=O)c2ccc(C(=O)/C=C/c3ccc(OC)c(OC)c3)cc2)cc1OC	n	n	n	n	n	n
Cc1ccc(CC(=O)Nc2ccc(Cl)cn2)cc1	n	n	n	n	n	n
CNC(=O)NC(=O)C(C)OC(=O)CCCc1nc2ccccc2s1 (stereo not drawn)	n	n	n	n	n	n
Cc1nc2ccccc2n1CC(O)COc1ccccc1Cl (stereo not drawn)	n	n	n	n	n	54
N#Cc1c(NC(=O)c2ccccc2Cl)n(Cc2ccccc2)c2nc3ccccc3nc12	n	n	65.2	n	n	86.2
CCC(=O)N1CCN(c2ccc(NC(=O)c3ccco3)cc2Cl)CC1	n	n	n	n	n	n
CC(=O)c1ccc(Cc2ccc(C(C)=O)s2)s1	n	n	n	n	n	n
SMILES	CF NFkB block	Peg3 promoter	TROY NFkB inh	KKLEB cytotox	HIF-2a block	TWEAK-Fn14 inh
CCC/C(C)=N/NC(=O)c1ccccc1O	n	n	n	n	n	n
O=c1cc(-c2ccccc2Cl)oc2c(NS(=O)(=O)c3cccs3)ccc(O)c12	52.1	n	n	n	n	n
CC1(C(=O)NCc2cccc(C(F)(F)F)c2)CCN1CCc1ccccc1 (stereo not drawn)	n	n	n	n	n	n
CC(C)C[C@@H](CO)N(Cc1ccccc1)S(=O)(=O)N(Cc1ccccc1)[C@H](CO)CC(C)C	n	83.0	52.4	n	n	n
COc1ccc(Cl)cc1C(=O)Nc1nc2ccccc2[nH]1	n	n	71	-52	n	95
COc1ccccc1CNc1ncc(-c2ccc(F)cc2)n1C	n	n	n	n	n	n
Cc1ccc(Nc2nc(-c3cccs3)cs2)nc1	n	n	71	n	n	75
CN(C)CCNC(=O)c1cccc2ccc(-c3ccc(-c4ccccc4)cc3)nc12	n	93	n	n	n	n
CCCCC1Cc2[nH]c(=S)[nH]c(=O)c2C(c2cccc3ccccc23)O1 (stereo not drawn)	x	x	n	x	n	n
Cn1cnc([N+](=O)[O-])c1Oc1ccccc1	n	n	n	n	n	n
CCOC(=O)N1CCN(c2ccc(S(=O)(=O)N(Cc3ccccc3)Cc3ccccc3)cn2)CC1	n	n	62.3	n	n	n
C/C(=N\NC(=O)c1c(C)nc2ccccn12)c1cccc([N+](=O)[O-])c1	n	n	n	n	n	n
COc1ccccc1CNC(=O)c1oc2ccccc2c1C	n	n	51	n	n	n
Cc1cc(C)n2c(=O)c3ccc(Cl)cc3nc2c1C#N	n	n	n	n	n	n
OCC1(Cc2ccccc2)CCN(Cc2cnn(-c3ccccc3F)c2)CC1	n	n	n	n	n	n
Nc1nnnn1-c1cccc([N+](=O)[O-])c1	n	n	n	n	n	n
O=C(COC(=O)c1ccccc1)NCCCCc1ccccc1	n	n	n	n	n	n
C=Cc1ccc(Cn2c(C)c(C(=O)NCc3cccc(C)c3)sc2=O)cc1	n	n	n	n	n	n
Cc1cc(C)nc(SCc2ccc(C(=O)N/N=C/c3ccco3)cc2)n1	n	n	n	n	n	n
COC(=O)c1cc(NCc2c(F)cccc2Cl)ccc1N1CCOCC1	n	n	n	n	n	n
COc1ccc(-c2nn(-c3ccccc3)cc2/C=N/NC(N)=S)cc1OC	n	n	n	n	n	69
CCOc1ccc(CNCCc2ccc(S(N)(=O)=O)cc2)cc1	n	n	n	n	n	n
COc1ccc(CCN2CCC(Nc3nc4ccccc4n3Cc3ccc(F)cc3)CC2)cc1	n	82	n	n	n	n
